Rows were chosen to be rich in hits. Some 0.82% of all compounds tested hit in one or more screens of this group.
Y pestis TopoI = Y. pestis Topo-I inhibition via cleavage products; AID 504884; activity, % at 10 µM; 0.064% of 360,000 active; Y. pestis Topo-I cleavage product accumulation, plate reader; in the data active = activity above about 50%, passing the limit was not always enough
FadD28 FP inh = inhibitors of Mycobacterium tuberculosis FadD28 bisubstrate binding; AID 588549; 0.22% of 360,000 active; inhibition, % at 12.5 µM; FadD28 bisubstrate probe binding, fluorescence polarization; in the data active = inhibition above about 8.5%, passing the limit was not always enough
RecA intein inh = Mtb RecA intein splicing inhibition; P9WHJ3; inhibition, % (concentration not given with the values); cell-free RecA intein splicing, fluorescence; 0.75% of 290,000 active; in the data active = inhibition above about 30%;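 note: 0% = vehicle wells and 100% = reference inhibitor control wells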
Mtb UGM inh = blocks M. tuberculosis UGM enzyme. purified UGM, fluorescence polarization probe displacement. P9WIQ1. 0.06% of 320,000 active. inhibition, % at 10 µM. AID 504406; in the data active = inhibition above about 10%, passing the limit was not always enough
Target sequence (P9WIQ1 whole entry, looked up): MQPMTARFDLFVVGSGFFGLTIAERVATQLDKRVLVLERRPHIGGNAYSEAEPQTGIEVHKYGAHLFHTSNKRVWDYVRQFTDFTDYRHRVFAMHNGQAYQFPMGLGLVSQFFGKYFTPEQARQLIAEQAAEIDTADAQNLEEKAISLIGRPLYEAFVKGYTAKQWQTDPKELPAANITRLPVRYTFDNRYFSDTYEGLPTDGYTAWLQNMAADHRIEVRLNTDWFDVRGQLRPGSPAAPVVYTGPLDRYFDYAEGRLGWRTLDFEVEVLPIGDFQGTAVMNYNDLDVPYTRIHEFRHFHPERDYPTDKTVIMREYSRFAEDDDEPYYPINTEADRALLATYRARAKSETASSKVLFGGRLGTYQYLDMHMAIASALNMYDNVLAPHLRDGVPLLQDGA
BioA inh = BioA (M. tuberculosis) enzyme inhibition; purified M. tuberculosis BioA enzyme, plate reader; inhibition, % at 9.99 µM; 0.096% of 360,000 active; AID 602481; in the data active = inhibition above about 40%
Rv3671c protease = inhibits the M. tuberculosis serine protease Rv3671c; P9WHR9; inhibition, % at 5.96 µM; 0.048% of 320,000 active; AID 2606; in the data active = inhibition above about 38%;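 note: extracellular domain of Rv3671c used as enzyme; 0% = enzyme with DMSO and 100% = no enzyme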
GFP chromo cs = counter-screen: blocks GFP chromophore formation; shares compounds with RecA intein inh; cell-free GFP chromophore formation, fluorescence; EC50, µM; 83% of 2,100 active; AID 434968; call rule not given here
Active calls of the source: *; ? = inconclusive; · = no result given.

SMILES	Y pestis TopoI	FadD28 FP inh	RecA intein inh	Mtb UGM inh	BioA inh	Rv3671c protease	GFP chromo cs
CC1=NN(c2ccccc2)C(=O)/C1=C/c1cccc(C)c1	-7.9	0.1	92.5*	-0.3	0.7	-169.3	2.26*
N#CC1=C(N)Oc2n[nH]c(-c3ccccc3)c2C1c1ccsc1 (centres undefined)	-12.7	-0.8	86.5*	-0.7	·	-0.2	30.9*
COc1cccc(-c2[nH]nc3c2C(c2ccoc2)C(C#N)=C(N)O3)c1 (centres undefined)	-2.0	0.0	81.5*	1.8	-3.3	-6.4	9.79*
COc1cc(/C=C2/C(=O)N(c3cccc(Br)c3)N=C2C)cc(OC)c1O	0.6	3.6	86.5*	-4.8	2.8	-209.7	4.28*
CC1=NN(c2ccccc2)C(=O)/C1=C/c1cn(C)c2ccccc12	-8.2	-1.0	36.9*	-1.9	·	5.1	>38
COc1ccc(C2(C)NC(=O)N(CC(=O)Nc3ccc4[nH]c(=O)[nH]c4c3)C2=O)cc1 (centres undefined)	-9.5	0.8	-1.3	-3.3	0.3	4.2	·
Cc1noc(C)c1S(=O)(=O)Nc1ccc2c(c1)CC(=O)N([C@@H](C)CO)C[C@H](C)[C@H](CN(C)C)O2	·	·	·	·	-3.4	·	·
COc1ccc(-c2ccc(C(c3c(C)[nH][nH]c3=O)c3c(C)[nH][nH]c3=O)o2)c([N+](=O)[O-])c1	3.4	0.7	·	·	·	·	·
CCOc1ccccc1/C=N/Nc1nc(C)cc(=O)[nH]1	-0.1	1.3	-4.1	-0.7	5.8	-2.0	·
Cc1[nH][nH]c(=O)c1C(c1cc([N+](=O)[O-])ccc1O)c1c(C)[nH][nH]c1=O	2.6	-2.1	96.3*	2.8	-0.4	-16.6	0.53*
CCN(CC)C(=O)c1ccc2c(c1)C1C(Cl)C(Sc3ccccc3[N+](=O)[O-])CC1C(C(=O)O)N2 (centres undefined)	4.5	34.5*	35.9*	-0.6	·	6.3	23.2*
[O-]C1=N/[N+](=C/c2ccccc2Cl)CC1	-5.1	0.8	69.6*	-2.0	1.0	3.8	17.1*
Cc1ccc(-c2c(C(=O)O)c(C(=O)O)c3n2CSC3)cc1	6.7	-1.7	0.1	0.1	1.1	-0.1	·
CCC(=O)N(C)C[C@@H]1Oc2ncc(C#Cc3ccccc3)cc2C(=O)N([C@H](C)CO)C[C@@H]1C	·	·	·	·	0.2	·	·
Cc1ccc(NC2=C/C(=N/S(=O)(=O)c3cccs3)c3ccccc3C2=O)cc1	-15.7	-2.5	31.0*	1.0	·	-76.9	0.139*
Cc1cc(C2C(C#N)=C(N)Oc3n[nH]c(C)c32)c(C)s1 (centres undefined)	3.1	-1.9	80.8*	-0.1	1.8	-0.8	36.5*
Cc1[nH]nc2c1C(c1ccc3c(c1)OCO3)C(C#N)=C(N)O2 (centres undefined)	-2.3	-1.3	66.5*	1.4	0.3	1.6	38.6*
CCCCC[C@H](O)/C=C/[C@@H]1[C@@H](C/C=C\CCCC(=O)O)[C@@H](O)C[C@H]1O	3.3	1.0	-1.1	-1.0	1.0	5.5	·
CCCC#Cc1cnc2c(c1)C(=O)N([C@@H](C)CO)C[C@@H](C)[C@@H](CN(C)C(=O)CCN1CCCCC1)O2	·	·	·	·	-3.5	·	·
O=S(=O)(Nc1ccc(O)c2ccccc12)c1ccc(F)cc1	-11.0	-1.6	94.2*	7.5	-0.4	-98.0	0.151*
CC(C)=CCC/C(C)=C/Cc1c(O)ccc(C(=O)/C=C/c2ccc(O)cc2)c1O	-1.0	-6.2	44.2*	3.0	-1.5	-60.7	>38
CC1CCN(c2ccc3c(c2)S(=O)(=O)c2cccc(C(=O)NCc4cccc(F)c4)c2C3=O)CC1	40.6	-2.8	·	3.7	-4.9	-34.1	·
COc1ccc(C2=NN(c3ccccc3)C(=O)/C2=C\c2ccc(O)c(OC)c2)cc1	-18.2	1.5	92.5*	-0.1	·	-208.1	2.58*
CC(C)Cc1ccc(CN2CC[C@@H](NS(=O)(=O)c3ccccc3)C2)cc1	·	·	·	·	2.2	·	·
O=C1C(Nc2ccccc2)=C/C(=N/S(=O)(=O)c2cccs2)c2ccccc21	-0.9	4.4	38.5*	0.7	0.0	-188.0	0.277*
SMILES	Y pestis TopoI	FadD28 FP inh	RecA intein inh	Mtb UGM inh	BioA inh	Rv3671c protease	GFP chromo cs
Cc1[nH]n(-c2ccccc2)c(=O)c1C(c1ccc(O)c([N+](=O)[O-])c1)c1c(C)[nH]n(-c2ccccc2)c1=O	-8.2	2.7	85.6*	1.2	2.4	-47.6	2.25*
Cc1ccc(NC(=O)CN2C(=O)N/C(=C\c3cccn3-c3cccc(C(=O)O)c3)C2=O)cc1	7.0	?	2.0	·	-0.5	·	·
C[C@@H]1CCCCO[C@@H](CN(C)S(=O)(=O)c2cn(C)cn2)[C@H](C)CN([C@@H](C)CO)C(=O)c2cc(NC(=O)c3ccccc3)ccc2O1	·	·	·	·	0.6	·	·
CCC(/C=C1\Oc2ccc(OC)cc2N1C)=C\c1sc2ccccc2[n+]1CCCS(=O)(=O)[O-]	-4.9	-3.5	·	·	-0.6	·	·
C[C@H]1CN([C@@H](C)CO)C(=O)Cc2cc(NC(=O)Cn3cnnn3)ccc2O[C@H]1CN(C)Cc1ccc2c(c1)OCO2	·	·	·	·	6.1	·	·
C[C@@H]1CN([C@H](C)CO)C(=O)c2cccc(NC(=O)Nc3cccc4ccccc34)c2O[C@H]1CN(C)C(=O)Nc1cccc2ccccc12	·	·	·	·	-2.0	·	·
CCN(CC)C(=O)CSc1nnc2nnc3cc(OC)ccc3n12	-3.7	-2.5	31.0*	7.1	-4.8	-5.0	>38
CC(=O)Oc1ccc(/C=C2/C(=O)N(c3ccccc3)N=C2C)cc1	-6.4	-0.3	92.9*	-1.5	-1.5	-162.6	3.5*
Cc1ccc(S(=O)(=O)N2CCN(C(=O)c3ccccc3Cc3ccccc3)CC2)c(C)c1	33.2	-2.8	30.3*	-0.4	-0.8	2.4	>38
O=C(C(Cl)Cl)N1c2ccccc2OCC1c1ccccc1 (centres undefined)	0.5	-3.1	71.9*	-0.2	0.3	0.1	34.9*
COc1ccc(/C=C2/C(=O)N(c3ccccc3)N=C2C)cc1OC	9.8	-1.7	43.5*	0.0	2.5	·	9.04*
CCC(=O)Nc1cccc(-n2nnnc2SCC(=O)NCc2ccco2)c1	1.4	0.7	-0.7	-0.1	2.9	-3.8	·
COc1cccc(-c2[nH]nc3c2C(c2ccsc2)C(C#N)=C(N)O3)c1 (centres undefined)	-8.9	-4.1	76.4*	-0.3	-1.2	-37.1	7.72*
CC1=C(C)CC2(SC1)C(=O)N(c1ccccc1)N=C2N (centres undefined)	-4.7	1.6	75.8*	0.6	·	15.8	4.15*
CC(C)CC#Cc1cnc2c(c1)C(=O)N([C@@H](C)CO)C[C@H](C)[C@@H](CN(C)C(=O)Cc1ccncc1)O2	·	·	·	·	-3.0	·	·
Cc1ccc(-c2ccc(C3C(C#N)=C(N)Oc4n[nH]c(C)c43)o2)cc1 (centres undefined)	1.2	-1.3	67.5*	-2.7	-0.7	0.4	36.2*
Nc1ccc2ncccc2c1	0.5	-0.1	70.1*	-2.9	·	-1.3	16*
CC(C)(C)c1[nH]nc2c1C(Cc1ccccc1)C(C#N)=C(N)O2 (centres undefined)	-13.1	-1.9	54.1*	2.8	2.3	2.5	20.3*
O=C(NCc1cccc(C(F)(F)F)c1)c1cccc2c1C(=O)c1ccc(N3CCC(Cc4ccccc4)CC3)cc1S2(=O)=O	-0.1	-1.7	·	8.6	-2.6	-24.0	·
[O-]C1=N/[N+](=C/c2ccc(Cl)c(Cl)c2)CC1	4.0	1.2	35.6*	-2.1	0.5	9.2	38.3*

Source: PubChem
